Assay results: the supplement of paper PMC3334620
The full ranking holds about 33,000 sequences; the median of “E-score (-0.5 to 0.5)” is about -0.017, and the highest 2% start at about 0.3. This is one part of a sample in which the highest values are shown more often than they occur.

Biological target: T1, Sut1 (UniProt P53032)
T1 sequence: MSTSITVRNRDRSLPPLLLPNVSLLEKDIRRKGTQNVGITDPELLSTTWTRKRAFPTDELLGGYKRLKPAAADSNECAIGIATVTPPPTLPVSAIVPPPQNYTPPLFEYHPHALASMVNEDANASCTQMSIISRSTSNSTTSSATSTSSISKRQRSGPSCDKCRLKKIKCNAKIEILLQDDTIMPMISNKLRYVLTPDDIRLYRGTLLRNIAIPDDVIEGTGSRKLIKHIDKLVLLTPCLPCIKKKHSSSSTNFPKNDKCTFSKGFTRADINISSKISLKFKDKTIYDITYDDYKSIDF
Test: PBM E-score (8-mer binding enrichment) (E-score (-0.5 to 0.5)); higher = stronger / more preferred TF binding
Details: protein concentration: 200 nM; construct: GST-full length
In short: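 Universal all-10-mer Agilent arrays, double-stranded by primer extension on fresh or once-stripped slides, were probed with about 100-200 nM GST-tagged yeast transcription factors made by PURExpress. Fluorescent anti-GST detected bound protein, and masliner normalised the scans. E-scores from the Universal PBM Analysis Suite were given to each ungapped eight-base word pooled with its reverse complement.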

Sequence | PBM E-score
CAGAAGGG | -0.238
ACCGGAAA | 0.268
GCCGGTAA | 0.121
GCCTTGCC | -0.155
CGCCATTA | 0.0246
GGGACAAC | -0.231
CTCCGCCC | 0.217
AATGTATA | 0.298
TCGGAGCA | 0.3
CTCTGTGA | -0.105
TCTGATAA | -0.0508
TGTCTGAA | 0.0592
ATATAAAA | 0.205
CTGCTGTA | -0.0764
CCAACCAG | -0.187
CCGATAAC | 0.18
TGTAATAA | 0.315
GACATCGC | -0.0981
CGGGAGCA | -0.0121
GACCGGGA | -0.0471
ATGCGGAG | 0.259
CGGACAAG | 0.22
CCCCGGCG | -0.00882
ACCCCGAA | 0.332
CAATATTA | 0.296

Sequence | PBM E-score
ACCACACA | 0.109
AGAACTCT | 0.07
TCGGCCGA | 0.323
CTCCGCAA | 0.271
CAATCAGG | -0.167
AGACTTTA | -0.111
AAAACAAG | 0.0776
GATCCGGC | 0.0532
CGGACTAG | 0.452
GCGTACTA | -0.0972
GCGCTTGA | 0.0596
GGTCTCGA | 0.00072
ACTAAAAC | 0.159
ATCTCCCC | -0.285
AGAGCGGC | -0.125
CTGCGTTC | 0.0373
GTCTATCA | 0.101
CGCCCGAA | -0.101
CCAAGGAG | -0.0556
CCGACTCC | 0.321
AAAAGTCC | 0.394
GGGCGAAA | 0.0444
CCACGGAC | 0.202
AAGAAGGA | 0.0609
ACGGAACA | 0.229

Sequence | PBM E-score
CTACAATA | 0.181
GGACAGTA | 0.184
GGGATACA | -0.064
ATGCAATC | 0.102
AGAAATGC | 0.048
CGAAGATA | 0.132
AATCTCCG | 0.454
AGCCGGAT | 0.125
GGACTTGA | 0.339
CAGAGAAG | -0.0543
CGTAGGCA | -0.169
ACTCGGTC | -0.072
CCCCGGGA | -0.0206
CTTACTTA | 0.11
GACGGAGA | 0.277
ACTATAAA | 0.321
ATCCGTCA | 0.0376
CGTCCGAG | 0.149
AACTAGTC | 0.0497
CTGAAGAC | -0.0142
ATGGTGTC | -0.14
CTGCAAGA | -0.136
GCTATAAA | 0.194
ACTGGATC | -0.0162
ACTCGGAT | 0.0613

Sequence | PBM E-score
AGAAATGG | -0.012
ATCCGATC | 0.18
AAATAATT | 0.338
AATTGAAG | 0.115
GTCCCGGA | 0.348
CCTAGCCC | -0.128
ATATTATG | 0.362
CAAAATTG | 0.0231
CGGAGCTC | 0.414
GATTGAAA | 0.303
GATTAAAC | 0.114
GCGAACGA | 0.0664
GCCGTGTA | -0.196
GGGAGAAA | -0.0502
CGTTGGCA | -0.0897
GGAACCTA | -0.00606
ACGCGGAC | 0.302
ATGCAGCA | -0.134
AGAATGTC | -0.0101
AACCCGGA | 0.333
GTCACGAC | -0.0628
CCGGAGCA | 0.307
CGCACATC | -0.156
TCAAGAAA | 0.316
AAAAAATA | 0.242

Sequence | PBM E-score
AAAAAACT | 0.198
GACCGAAC | 0.0271
GATATATA | 0.247
AAGTGAGC | -0.0565
CGTGGGTC | -0.162
AGTACCTG | 0.0244
GACGCGTC | -0.325
CAAGATTC | 0.235
ATTCCGTA | 0.296
AGACCACC | -0.0644
ACCTCGGA | 0.404
AGGGGTTC | -0.181
CATAATTC | 0.0494
AAATATGA | 0.114
AGTCCCGG | 0.1
CGACGGAC | 0.349
ACCCAAAT | 0.00677
AGATGGTA | 0.0768
GACTCCAC | 0.0104
AGGAGCTA | -0.155
CCCGTCCA | -0.198
CATCTGCG | -0.0835
CGCCGGCG | 0.375
GATGGAGA | 0.0416
GTGTTTCA | 0.0164

Sequence | PBM E-score
ATTAATTA | 0.188
GAAACTCC | 0.345
CTCCGTGA | 0.407
CATATATA | 0.299
CACCTTGC | 0.00165
AATCCGAT | 0.195
TCTAGCCA | -0.0636
CGCCGTTC | -0.157
GAACAGAC | 0.0707
ATGACGTA | 0.0909
ATTCCGTC | 0.143
ATGTCCGC | 0.282
ATCGGATC | -0.00393
GTAACGCA | 0.021
AATATTAG | 0.192
CGCGCAAC | -0.114
GATACTAA | 0.141
GTGATTCA | -0.119
GCTCTGCC | -0.128
AGGGGTAT | -0.217
CATCTGAC | -0.163
ATTTTCGC | 0.0665
AGTTTTTG | 0.28
AGGCCTTA | -0.127
AATTTAAC | 0.255

Sequence | PBM E-score
TGCGCAAA | 0.0678
GACACTCC | 0.314
GCTCCCAC | -0.109
AACTCCGC | 0.492
AACGTCTT | -0.113
AGGCTACG | -0.345
TAGAAGCA | -0.0194
AATAATAT | 0.346
AGCGTCCC | -0.168
CGGTCTAG | -0.0195
ACTCCACT | -0.144
AGTTTAAA | 0.335
CAGTCGAG | -0.103
ATAAATTG | 0.268
ATGATCGC | -0.106
AGCTCGGC | -0.00249
GCAGCTCC | 0.00727
TCCGGCGA | 0.301
GTTTCGTA | 0.0481
CCGGAGAA | 0.397
AGTATCGG | 0.176
GTCCGTAA | 0.342
